From the supplement of paper PMC11732987, “Enantioselective OTUD7B fragment discovery through chemoproteomics screening and high-throughput optimisation” (Communications Chemistry, 2025)

Tests used:
Test in all cases: log2 ratio of Biotin-Ahx-Ub-VS probe labelling (fragment/DMSO); higher = less target engagement (more negative = stronger competition), active = hit call of the paper (q ≤ 0.05, log2 ratio ≤ -1)
Settings in all cases: compound concentration: 200 uM; treatment time: 3 h
[1] = target: USP34 (UniProt Q70CQ2)
USP34, sequence (Q70CQ2 whole entry, the tested form may be a part): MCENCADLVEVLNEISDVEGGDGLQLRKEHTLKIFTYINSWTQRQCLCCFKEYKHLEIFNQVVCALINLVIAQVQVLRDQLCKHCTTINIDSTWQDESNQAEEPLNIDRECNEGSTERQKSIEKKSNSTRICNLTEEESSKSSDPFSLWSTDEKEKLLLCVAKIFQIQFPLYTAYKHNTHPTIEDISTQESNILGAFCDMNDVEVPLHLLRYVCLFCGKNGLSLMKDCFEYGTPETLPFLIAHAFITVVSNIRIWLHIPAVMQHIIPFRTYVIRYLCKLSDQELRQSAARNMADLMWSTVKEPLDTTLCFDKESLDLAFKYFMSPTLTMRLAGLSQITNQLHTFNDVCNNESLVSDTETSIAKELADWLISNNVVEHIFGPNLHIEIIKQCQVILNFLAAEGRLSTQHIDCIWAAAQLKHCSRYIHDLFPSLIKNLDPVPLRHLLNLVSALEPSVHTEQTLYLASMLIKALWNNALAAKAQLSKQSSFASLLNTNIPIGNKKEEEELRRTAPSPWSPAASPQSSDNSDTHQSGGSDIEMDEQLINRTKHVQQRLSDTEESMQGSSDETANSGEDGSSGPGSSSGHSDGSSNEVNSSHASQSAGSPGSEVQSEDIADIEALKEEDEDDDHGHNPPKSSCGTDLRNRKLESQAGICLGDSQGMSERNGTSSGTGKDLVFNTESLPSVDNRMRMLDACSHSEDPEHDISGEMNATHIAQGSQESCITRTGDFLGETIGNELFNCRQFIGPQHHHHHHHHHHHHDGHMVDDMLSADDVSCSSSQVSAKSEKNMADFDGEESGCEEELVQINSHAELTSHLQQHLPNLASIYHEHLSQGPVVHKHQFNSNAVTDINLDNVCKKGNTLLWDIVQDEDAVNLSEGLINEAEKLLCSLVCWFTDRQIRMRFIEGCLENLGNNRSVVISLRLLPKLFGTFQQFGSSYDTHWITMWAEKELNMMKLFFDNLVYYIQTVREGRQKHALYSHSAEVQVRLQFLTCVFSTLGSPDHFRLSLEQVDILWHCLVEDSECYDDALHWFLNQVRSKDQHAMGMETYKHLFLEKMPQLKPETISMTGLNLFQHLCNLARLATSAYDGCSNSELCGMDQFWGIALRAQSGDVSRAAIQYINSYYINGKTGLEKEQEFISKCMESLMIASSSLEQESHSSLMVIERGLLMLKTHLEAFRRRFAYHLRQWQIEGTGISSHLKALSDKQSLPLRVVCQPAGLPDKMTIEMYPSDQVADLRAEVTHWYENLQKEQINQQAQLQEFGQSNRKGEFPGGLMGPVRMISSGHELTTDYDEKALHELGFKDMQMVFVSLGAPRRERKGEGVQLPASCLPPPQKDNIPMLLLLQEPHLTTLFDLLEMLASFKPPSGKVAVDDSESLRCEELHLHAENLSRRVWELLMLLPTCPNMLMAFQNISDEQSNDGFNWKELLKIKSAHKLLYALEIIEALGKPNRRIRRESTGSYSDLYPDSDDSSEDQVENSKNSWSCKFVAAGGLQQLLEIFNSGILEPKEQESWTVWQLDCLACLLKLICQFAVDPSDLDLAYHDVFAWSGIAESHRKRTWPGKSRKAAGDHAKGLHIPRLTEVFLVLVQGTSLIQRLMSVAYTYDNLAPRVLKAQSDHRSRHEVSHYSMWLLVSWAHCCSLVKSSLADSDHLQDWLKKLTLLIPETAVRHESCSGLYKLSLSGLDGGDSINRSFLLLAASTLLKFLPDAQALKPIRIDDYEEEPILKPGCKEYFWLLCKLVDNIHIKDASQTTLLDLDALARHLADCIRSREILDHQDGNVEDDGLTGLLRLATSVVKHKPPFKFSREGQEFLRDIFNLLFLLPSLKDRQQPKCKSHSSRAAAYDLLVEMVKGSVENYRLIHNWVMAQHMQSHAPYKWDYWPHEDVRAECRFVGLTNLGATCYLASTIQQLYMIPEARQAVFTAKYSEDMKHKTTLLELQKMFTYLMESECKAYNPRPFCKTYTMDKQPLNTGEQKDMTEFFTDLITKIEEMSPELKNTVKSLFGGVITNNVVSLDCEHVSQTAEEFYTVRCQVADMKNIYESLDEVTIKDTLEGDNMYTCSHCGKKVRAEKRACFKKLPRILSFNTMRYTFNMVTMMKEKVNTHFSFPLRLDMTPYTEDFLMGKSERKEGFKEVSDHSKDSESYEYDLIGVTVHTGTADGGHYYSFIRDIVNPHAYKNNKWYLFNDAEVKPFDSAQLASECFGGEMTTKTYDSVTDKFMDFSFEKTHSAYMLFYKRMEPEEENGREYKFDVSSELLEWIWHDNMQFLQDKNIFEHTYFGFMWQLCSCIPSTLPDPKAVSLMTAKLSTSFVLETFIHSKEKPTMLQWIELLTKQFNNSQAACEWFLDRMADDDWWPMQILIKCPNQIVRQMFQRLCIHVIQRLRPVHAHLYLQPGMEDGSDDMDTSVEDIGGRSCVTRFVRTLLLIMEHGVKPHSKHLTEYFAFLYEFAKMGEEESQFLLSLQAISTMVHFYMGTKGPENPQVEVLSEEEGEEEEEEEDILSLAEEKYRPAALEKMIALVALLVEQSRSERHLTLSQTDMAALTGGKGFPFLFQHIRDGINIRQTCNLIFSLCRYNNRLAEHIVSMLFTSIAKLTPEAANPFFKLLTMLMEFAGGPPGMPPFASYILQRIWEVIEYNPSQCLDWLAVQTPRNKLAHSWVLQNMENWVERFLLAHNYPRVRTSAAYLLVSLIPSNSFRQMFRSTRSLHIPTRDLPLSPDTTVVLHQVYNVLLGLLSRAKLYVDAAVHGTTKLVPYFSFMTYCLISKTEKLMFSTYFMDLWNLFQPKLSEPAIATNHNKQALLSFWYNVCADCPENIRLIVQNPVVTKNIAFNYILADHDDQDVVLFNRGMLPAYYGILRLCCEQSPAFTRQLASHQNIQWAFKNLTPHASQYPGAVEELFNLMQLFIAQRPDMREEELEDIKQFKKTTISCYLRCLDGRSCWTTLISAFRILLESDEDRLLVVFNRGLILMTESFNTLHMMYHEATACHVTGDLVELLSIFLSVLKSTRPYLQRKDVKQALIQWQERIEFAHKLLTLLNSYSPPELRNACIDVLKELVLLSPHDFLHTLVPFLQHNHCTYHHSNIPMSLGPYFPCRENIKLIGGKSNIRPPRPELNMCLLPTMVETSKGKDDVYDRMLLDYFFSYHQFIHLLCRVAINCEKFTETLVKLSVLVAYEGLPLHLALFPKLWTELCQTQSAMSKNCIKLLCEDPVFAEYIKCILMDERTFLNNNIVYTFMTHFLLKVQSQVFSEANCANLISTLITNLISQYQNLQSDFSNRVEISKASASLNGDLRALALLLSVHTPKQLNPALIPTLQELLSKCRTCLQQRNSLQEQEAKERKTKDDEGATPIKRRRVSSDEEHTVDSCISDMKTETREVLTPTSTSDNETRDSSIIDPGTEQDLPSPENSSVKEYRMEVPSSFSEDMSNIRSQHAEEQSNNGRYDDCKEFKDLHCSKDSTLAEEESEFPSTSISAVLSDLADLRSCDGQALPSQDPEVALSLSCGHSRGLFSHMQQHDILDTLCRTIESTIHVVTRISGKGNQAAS
Method in brief: (§1)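 Triplicate samples of HEK293T lysate, 495 µg each, received fragment at 200 µM or vehicle for 3 h, followed by Biotin-Ahx-Ub-VS (0.5 µM final) for 1 h. After NeutrAvidin enrichment of labelled DUBs and LysC/trypsin digestion, peptides were run by diaPASEF LC-MS/MS. The values are average log2 fragment/vehicle ratios from global-median-normalised Spectronaut label-free quantities, tested by unpaired t-test on proteins having ≥2 unique peptides.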

[2] = target: T1, USP36 (UniProt Q9P275)
T1 sequence (whole entry): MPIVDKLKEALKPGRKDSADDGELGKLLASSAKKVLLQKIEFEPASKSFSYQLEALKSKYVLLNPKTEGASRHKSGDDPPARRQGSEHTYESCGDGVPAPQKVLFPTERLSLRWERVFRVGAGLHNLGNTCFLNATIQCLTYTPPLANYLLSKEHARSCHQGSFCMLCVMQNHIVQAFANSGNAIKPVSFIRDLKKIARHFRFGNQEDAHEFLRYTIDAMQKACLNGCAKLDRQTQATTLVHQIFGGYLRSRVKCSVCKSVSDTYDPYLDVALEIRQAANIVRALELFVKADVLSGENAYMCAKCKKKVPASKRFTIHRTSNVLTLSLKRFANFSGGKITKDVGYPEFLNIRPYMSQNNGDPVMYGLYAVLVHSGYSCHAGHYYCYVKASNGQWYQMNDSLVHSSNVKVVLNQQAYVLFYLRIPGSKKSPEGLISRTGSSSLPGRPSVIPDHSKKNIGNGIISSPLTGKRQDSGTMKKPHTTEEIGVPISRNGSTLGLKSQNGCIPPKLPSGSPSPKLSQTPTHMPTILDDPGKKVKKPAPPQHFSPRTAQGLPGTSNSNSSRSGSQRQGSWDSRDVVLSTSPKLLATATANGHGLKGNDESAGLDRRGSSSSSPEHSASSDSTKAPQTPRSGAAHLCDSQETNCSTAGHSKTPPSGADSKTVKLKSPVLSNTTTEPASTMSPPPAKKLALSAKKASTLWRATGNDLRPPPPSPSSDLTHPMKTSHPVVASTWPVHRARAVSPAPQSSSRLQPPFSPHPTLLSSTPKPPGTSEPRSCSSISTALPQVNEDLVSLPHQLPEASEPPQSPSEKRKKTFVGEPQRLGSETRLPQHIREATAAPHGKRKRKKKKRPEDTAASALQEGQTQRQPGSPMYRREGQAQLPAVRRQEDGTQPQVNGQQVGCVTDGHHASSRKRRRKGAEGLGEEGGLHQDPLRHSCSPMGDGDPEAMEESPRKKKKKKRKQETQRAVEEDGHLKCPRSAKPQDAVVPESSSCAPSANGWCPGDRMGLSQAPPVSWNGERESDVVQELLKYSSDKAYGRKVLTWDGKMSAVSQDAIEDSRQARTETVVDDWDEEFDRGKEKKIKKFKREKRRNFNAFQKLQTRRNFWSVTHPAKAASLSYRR
Method in brief: as §1

[3] = target: T2, USP38 (UniProt Q8NB14)
T2 sequence (whole entry): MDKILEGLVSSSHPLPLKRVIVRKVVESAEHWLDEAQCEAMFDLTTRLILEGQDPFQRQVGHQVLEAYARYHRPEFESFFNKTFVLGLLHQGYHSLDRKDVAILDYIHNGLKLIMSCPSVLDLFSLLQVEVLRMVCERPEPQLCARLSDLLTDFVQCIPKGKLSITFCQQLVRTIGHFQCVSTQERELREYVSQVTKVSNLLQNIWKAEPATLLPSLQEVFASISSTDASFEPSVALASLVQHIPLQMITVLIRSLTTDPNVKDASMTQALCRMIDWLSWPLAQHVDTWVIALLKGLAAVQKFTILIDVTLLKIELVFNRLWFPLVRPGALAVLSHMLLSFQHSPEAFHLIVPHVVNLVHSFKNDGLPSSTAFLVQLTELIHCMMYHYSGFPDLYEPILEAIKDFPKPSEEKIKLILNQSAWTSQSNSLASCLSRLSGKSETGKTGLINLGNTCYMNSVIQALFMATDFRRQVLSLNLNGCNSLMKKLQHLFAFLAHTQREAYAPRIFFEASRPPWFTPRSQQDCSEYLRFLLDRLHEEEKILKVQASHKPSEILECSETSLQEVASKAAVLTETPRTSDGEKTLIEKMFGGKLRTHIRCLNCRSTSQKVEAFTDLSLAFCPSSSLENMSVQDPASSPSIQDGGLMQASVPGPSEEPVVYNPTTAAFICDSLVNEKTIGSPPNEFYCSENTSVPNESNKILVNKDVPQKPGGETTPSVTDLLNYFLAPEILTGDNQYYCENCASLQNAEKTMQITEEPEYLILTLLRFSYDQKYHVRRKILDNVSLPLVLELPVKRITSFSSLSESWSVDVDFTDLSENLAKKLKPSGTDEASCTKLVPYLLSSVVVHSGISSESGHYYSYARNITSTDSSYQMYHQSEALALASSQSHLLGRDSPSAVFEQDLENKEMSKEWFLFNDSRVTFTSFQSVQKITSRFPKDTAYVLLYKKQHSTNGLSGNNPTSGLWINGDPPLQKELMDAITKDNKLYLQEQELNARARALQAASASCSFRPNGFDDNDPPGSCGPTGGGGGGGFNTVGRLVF
Method in brief: as §1

[4] = target: T3, USP39 (UniProt Q53GS9)
T3 sequence (whole entry): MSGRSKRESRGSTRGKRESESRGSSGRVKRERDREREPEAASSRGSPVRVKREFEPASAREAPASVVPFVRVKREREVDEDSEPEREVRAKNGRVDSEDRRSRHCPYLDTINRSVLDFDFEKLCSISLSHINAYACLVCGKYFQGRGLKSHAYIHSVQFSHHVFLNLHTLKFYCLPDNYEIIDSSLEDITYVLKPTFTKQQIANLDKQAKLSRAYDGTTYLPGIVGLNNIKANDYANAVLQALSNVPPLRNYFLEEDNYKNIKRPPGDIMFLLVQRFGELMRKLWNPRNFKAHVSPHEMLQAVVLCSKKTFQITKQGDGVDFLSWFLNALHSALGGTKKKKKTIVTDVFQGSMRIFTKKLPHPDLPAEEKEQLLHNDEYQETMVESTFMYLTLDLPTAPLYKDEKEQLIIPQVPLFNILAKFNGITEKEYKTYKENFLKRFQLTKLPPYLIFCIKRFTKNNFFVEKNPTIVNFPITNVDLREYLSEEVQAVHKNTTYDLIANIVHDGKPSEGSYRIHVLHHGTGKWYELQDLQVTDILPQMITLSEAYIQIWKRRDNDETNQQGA
Method in brief: as §1

[5] = target: T4, USP4 (UniProt Q13107)
T4 sequence (whole entry): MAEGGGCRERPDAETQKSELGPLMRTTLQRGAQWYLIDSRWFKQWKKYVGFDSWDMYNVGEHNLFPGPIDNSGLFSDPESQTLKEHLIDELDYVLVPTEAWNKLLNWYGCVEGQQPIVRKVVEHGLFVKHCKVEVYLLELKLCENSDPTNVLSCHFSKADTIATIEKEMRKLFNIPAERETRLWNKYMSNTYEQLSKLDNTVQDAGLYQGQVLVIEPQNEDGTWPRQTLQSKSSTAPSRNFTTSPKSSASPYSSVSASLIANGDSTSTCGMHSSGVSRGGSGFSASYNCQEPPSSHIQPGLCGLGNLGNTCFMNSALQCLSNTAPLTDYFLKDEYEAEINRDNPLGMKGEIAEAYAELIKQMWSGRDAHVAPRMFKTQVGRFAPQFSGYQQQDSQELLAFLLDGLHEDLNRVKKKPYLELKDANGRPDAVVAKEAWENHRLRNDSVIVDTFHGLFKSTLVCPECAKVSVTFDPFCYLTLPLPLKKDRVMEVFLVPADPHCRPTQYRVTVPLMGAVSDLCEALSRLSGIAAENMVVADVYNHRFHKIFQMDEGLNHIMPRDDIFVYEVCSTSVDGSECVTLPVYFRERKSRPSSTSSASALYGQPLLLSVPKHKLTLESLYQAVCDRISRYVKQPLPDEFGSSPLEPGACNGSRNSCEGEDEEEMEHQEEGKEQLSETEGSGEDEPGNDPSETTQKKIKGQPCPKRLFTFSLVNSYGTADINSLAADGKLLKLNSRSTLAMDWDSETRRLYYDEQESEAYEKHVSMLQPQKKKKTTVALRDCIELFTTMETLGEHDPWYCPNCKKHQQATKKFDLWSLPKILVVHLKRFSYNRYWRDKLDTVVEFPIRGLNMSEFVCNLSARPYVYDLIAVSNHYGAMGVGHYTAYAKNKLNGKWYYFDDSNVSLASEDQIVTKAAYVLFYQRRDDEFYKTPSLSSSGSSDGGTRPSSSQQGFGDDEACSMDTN
Method in brief: as §1

Measured: log2 ratio of Biotin-Ahx-Ub-VS probe labelling

Cc1cccnc1NC(=O)C1CCN(C(=O)CCl)CC1.Cl
inactive: [1] -0.124 | [2] -0.102 | [3] -0.157 | [4] 0.0484 | [5] 0.0404
